14 targets from the supplement of paper PMC12067093, “Discovery and optimisation of a covalent ligand for TRIM25 and its application to targeted protein ubiquitination” (Chemical Science, 2025) can be followed below.

The full data set covers some 21,000 targets. This sample favours those with the largest changes.

Compound in the experiment: Cc1cc(ccc1-c1ccccc1)C(=O)N1CCCN(CC1)C(=O)CCl [compound 10]
The experiment can be described thus: probe-labelled cysteine peptide fold change vs DMSO (competition) (log2 fold change); higher = less target engagement (more negative = stronger competition). Particulars: THP-1, incubation time: 4 h.
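Note: competitive profiling in live THP-1 cells: cysteine peptides tagged with an iodoacetamide desthiobiotin (IA-DTB) probe, intensity after compound treatment relative to DMSO-treated cells.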

Sequence of UniProt O75419 (O75419 whole entry, looked up): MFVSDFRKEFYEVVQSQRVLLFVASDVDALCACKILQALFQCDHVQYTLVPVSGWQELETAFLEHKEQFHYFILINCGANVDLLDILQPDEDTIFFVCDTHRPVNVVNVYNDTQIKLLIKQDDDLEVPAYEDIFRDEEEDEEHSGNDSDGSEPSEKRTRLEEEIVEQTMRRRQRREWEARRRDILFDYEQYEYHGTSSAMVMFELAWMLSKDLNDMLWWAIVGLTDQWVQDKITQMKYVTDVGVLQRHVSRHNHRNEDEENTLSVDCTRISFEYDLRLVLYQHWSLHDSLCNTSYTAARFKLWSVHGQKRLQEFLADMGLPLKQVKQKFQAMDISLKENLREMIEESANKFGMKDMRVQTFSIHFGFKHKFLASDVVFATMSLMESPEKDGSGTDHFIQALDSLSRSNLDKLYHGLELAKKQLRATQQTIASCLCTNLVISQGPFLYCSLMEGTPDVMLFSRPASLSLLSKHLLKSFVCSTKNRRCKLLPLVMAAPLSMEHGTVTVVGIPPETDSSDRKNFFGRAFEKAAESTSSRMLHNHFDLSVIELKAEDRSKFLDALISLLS
Sequence of UniProt Q8N163 (Q8N163 whole entry, looked up): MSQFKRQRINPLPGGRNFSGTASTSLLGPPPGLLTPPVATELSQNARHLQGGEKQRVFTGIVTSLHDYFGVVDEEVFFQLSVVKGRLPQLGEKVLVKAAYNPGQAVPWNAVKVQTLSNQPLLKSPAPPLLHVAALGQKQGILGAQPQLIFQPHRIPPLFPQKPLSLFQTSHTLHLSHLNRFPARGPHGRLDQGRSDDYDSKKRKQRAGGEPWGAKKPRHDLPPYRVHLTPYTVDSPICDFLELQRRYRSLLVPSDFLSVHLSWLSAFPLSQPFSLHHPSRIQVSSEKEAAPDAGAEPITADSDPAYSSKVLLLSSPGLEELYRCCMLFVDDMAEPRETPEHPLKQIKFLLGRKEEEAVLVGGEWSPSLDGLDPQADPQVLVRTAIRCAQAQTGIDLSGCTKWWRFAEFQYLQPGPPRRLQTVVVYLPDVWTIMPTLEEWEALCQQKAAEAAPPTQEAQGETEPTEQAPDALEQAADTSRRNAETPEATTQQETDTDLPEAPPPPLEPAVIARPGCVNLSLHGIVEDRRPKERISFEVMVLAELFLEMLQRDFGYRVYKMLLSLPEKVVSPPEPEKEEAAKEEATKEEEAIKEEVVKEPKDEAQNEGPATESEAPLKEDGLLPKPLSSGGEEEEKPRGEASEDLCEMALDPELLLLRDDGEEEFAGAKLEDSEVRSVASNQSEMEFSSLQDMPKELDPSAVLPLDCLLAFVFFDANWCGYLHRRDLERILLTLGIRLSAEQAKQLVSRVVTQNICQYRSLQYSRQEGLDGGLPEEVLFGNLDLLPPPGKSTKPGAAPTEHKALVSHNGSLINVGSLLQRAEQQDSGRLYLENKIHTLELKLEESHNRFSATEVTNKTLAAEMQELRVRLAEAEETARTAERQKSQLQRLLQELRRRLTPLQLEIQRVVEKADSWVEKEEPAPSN
Sequence of UniProt P21953 (P21953 whole entry, looked up): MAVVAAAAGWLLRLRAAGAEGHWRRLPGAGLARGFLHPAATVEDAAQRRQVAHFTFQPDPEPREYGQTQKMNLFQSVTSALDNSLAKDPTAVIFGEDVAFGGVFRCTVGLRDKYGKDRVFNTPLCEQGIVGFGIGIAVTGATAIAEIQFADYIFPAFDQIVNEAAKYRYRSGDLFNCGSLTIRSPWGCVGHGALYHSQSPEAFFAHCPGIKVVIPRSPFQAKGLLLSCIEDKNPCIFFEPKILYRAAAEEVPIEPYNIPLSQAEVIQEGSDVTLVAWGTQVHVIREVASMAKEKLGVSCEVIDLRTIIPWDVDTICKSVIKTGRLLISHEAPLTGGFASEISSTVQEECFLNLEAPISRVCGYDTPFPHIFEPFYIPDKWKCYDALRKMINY
Sequence of UniProt P83916 (P83916 whole entry, looked up): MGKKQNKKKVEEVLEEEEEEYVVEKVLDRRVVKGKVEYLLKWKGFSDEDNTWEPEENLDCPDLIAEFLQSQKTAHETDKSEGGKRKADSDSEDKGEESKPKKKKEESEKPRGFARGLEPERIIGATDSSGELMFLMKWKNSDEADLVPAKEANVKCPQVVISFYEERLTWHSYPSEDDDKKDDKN
Sequence of UniProt P27708 (P27708 whole entry, looked up): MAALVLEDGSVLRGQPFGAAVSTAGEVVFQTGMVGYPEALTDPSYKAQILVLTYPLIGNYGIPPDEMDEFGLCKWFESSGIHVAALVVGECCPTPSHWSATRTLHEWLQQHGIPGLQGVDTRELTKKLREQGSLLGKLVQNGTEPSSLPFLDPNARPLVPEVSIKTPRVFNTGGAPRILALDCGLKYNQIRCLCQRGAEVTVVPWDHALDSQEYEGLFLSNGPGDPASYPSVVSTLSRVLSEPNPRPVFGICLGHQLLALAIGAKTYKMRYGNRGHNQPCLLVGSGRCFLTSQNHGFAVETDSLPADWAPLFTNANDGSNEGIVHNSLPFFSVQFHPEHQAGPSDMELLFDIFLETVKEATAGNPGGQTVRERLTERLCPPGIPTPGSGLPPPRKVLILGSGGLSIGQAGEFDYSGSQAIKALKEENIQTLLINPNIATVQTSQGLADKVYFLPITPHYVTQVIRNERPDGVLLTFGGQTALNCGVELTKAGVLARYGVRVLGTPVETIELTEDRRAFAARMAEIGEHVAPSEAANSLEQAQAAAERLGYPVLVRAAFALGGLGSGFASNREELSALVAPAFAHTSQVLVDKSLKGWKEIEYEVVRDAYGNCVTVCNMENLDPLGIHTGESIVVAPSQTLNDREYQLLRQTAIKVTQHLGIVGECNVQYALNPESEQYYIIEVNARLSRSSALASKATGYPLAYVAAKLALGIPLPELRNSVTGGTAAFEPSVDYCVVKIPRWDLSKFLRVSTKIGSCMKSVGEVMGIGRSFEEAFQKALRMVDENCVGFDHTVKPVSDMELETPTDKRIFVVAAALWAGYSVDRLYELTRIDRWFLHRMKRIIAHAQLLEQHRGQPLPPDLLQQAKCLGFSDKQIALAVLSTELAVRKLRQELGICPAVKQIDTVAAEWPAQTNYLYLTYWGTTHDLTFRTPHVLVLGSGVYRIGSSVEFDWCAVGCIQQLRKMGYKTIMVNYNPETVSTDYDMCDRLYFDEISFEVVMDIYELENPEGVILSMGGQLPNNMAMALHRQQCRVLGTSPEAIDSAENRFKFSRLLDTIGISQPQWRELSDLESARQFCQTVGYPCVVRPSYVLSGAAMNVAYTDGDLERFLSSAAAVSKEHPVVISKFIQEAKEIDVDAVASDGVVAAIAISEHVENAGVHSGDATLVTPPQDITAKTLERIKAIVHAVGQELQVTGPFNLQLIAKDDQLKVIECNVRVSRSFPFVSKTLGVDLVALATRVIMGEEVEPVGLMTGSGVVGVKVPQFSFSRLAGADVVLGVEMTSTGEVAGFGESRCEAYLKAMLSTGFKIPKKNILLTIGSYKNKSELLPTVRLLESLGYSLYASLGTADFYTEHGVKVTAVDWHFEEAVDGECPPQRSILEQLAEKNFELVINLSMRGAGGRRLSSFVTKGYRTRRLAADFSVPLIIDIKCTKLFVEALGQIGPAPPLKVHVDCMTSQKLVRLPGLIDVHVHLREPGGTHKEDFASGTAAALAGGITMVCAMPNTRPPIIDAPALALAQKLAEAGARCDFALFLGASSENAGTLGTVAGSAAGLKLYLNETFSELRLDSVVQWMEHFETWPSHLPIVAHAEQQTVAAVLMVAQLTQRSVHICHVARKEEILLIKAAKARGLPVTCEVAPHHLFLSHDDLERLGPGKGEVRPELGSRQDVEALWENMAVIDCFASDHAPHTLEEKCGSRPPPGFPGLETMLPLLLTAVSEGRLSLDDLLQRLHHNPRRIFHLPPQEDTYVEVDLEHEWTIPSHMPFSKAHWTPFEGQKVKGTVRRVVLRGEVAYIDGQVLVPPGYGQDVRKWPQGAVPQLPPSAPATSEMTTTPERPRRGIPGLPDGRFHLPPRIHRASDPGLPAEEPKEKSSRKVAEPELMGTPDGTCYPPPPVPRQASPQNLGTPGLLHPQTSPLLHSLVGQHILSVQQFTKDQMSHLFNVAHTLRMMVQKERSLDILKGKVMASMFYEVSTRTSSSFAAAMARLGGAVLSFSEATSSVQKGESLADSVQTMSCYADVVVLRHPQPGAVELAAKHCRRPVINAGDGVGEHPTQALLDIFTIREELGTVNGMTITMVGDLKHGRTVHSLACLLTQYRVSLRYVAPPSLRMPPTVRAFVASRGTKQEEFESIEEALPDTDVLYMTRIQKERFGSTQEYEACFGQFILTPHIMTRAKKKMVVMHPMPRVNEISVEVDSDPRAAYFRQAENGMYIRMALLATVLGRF
Sequence of UniProt Q92851 (Q92851 whole entry, looked up): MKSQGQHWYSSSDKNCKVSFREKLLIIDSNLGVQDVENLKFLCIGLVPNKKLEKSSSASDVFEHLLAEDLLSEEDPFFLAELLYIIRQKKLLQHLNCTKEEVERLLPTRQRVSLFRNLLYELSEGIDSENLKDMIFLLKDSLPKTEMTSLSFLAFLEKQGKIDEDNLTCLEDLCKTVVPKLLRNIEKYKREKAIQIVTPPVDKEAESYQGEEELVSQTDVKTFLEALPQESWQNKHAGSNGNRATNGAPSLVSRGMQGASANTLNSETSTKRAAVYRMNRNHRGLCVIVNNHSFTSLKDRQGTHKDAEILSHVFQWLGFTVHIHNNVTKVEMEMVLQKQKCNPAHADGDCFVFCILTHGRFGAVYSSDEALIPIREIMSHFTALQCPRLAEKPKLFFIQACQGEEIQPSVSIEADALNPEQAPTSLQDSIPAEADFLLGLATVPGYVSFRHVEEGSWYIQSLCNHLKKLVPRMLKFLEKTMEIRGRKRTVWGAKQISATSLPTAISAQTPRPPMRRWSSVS

Regarding “CBX1_P83916_156_CPQVVISFYEER (UniProt P83916)”, the “probe-labelled cysteine peptide fold change” value is 0.121 (10 µM) and -0.00934 (50 µM).
For “CHPF_Q8IZ52_243_YCHGGFGVLLSR (UniProt Q8IZ52)” the same measures were -0.176 and 0.255.
Consider “CHORDC1_Q9UHD1_86_ELCELK (UniProt Q9UHD1)”, for which the “probe-labelled cysteine peptide fold change” value is -0.0657 (10 µM) and 0.205 (50 µM).
For “CCAR2_Q8N163_515_RNAETPEATTQQETDTDLPEAPPPPLEPAVIARPGCVNLSLHGIVEDR (UniProt Q8N163)” the same measures were 0.107 and -0.245.
For “CASP10_Q92851_169_IDEDNLTCLEDLCK (UniProt Q92851)” the same measures were -0.0609 and 0.0728.
For “BOP1_Q14137_108_TTEEQVQASTPCPR (UniProt Q14137)” the same measures were -0.185 and -0.638.
As to “CDK5_Q00535_117_GLGFCHSR (UniProt Q00535)”, the “probe-labelled cysteine peptide fold change” value is, setting by setting: (10 µM) 0.00449; (50 µM) 0.158.
The matching figures for “CBX4_O00257_185_EAPSPTCPDLGAK (UniProt O00257)”: -0.129 and -0.0437.
For “CDC45_O75419_267_HNHRNEDEENTLSVDCTR (UniProt O75419)” the same measures were 0.0632 and -0.279.
The matching figures for “C17orf75_Q9HAS0_265_FLSVASLQGLIHEGTMTSLCMAMTEEQHK (UniProt Q9HAS0)”: 0.0249 and -0.756.
Regarding “BIRC6_Q9NR09_3773_TAIENATVAFFLQCISCHPNNQK (UniProt Q9NR09)”, the “probe-labelled cysteine peptide fold change” value (10 µM) was 0.213 and the “probe-labelled cysteine peptide fold change” value (50 µM) was found to be 0.136.
“CAD_P27708_2161_FGSTQEYEACFGQFILTPHIMTR (UniProt P27708)”: the “probe-labelled cysteine peptide fold change” value stood at 0.0378 (10 µM) and 0.111 (50 µM).
Regarding “BCKDHB_P21953_361_VCGYDTPFPHIFEPFYIPDK (UniProt P21953)”, the “probe-labelled cysteine peptide fold change” value is -0.0395 (10 µM) and 0.155 (50 µM).
The matching figures for “CAND1_Q86VP6_802_CVAALTR (UniProt Q86VP6)”: 0.211 and -0.156.
